Results on eight compounds are retold here after PubChem BioAssay (Tox21).

Unmarked numbers belong to inactive results. Inconclusive results are not listed. Calls of active or inactive are those of the source. Unless noted, the call rests on the fitted dose curve; in most records, active means well fitted curve in the direction sought with a large enough effect in the repeat runs; inconclusive means weak or mixed curves; inactive means no such curve, though single readings can be large; an effect the other way counts as inactive or inconclusive.

The target of assay [1] is Thyrotropin receptor (Homo sapiens) (UniProt P16473). Put plainly: qHTS assay to identify small molecule antagonists of the thyroid stimulating hormone receptor (TSHR) signaling pathway (AID 1259385; calls by dose curve; further: nearly all actives have a fitted effect of over 20% in size). Summed up: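 TSHR-HEK293 cells were plated and held 18 h at 37C/5% CO2, then given compound plus Ro20-1724 and stimulated with TSH at 1.5 ng/mL final. After 30 min at room temperature, cAMP was detected with cAMP-d2/anti-cAMP-cryptate (1 h) by fluorescence.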
Chain of Thyrotropin receptor (Homo sapiens) (P16473 whole entry, looked up): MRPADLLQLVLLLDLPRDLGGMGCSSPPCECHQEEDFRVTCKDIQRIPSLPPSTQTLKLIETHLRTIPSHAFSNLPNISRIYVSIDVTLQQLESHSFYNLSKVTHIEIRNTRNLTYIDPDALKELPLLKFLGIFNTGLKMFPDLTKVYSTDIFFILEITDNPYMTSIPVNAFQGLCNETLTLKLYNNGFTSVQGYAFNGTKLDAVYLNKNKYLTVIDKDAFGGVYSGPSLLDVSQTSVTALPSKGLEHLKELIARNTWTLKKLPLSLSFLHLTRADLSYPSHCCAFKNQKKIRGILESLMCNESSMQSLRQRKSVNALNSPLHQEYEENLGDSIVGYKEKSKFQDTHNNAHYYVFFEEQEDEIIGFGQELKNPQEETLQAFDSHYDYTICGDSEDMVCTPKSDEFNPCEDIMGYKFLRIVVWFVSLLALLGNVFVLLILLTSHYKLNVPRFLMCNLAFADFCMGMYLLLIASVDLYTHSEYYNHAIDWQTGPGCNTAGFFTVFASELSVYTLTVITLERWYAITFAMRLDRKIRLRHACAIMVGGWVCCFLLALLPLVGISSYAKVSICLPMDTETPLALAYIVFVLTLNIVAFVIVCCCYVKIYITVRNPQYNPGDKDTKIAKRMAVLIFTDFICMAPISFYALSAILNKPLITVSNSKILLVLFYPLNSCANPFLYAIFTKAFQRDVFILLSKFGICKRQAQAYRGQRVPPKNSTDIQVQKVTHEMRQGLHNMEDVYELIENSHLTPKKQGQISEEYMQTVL

A short description of assay [2]: qHTS assay to identify small molecule agonists of the estrogen receptor alpha (ER-alpha) signaling pathway in the presence of an antagonist - cell viability counter screen (AID 1259386).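 Further: cells exposed to compounds for 22 h at 37 °C before the viability read; nearly all actives have a fitted effect of over 30% in size.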 Further: potency means the concentration at half of the fitted maximal effect. Summed up:
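VM7Luc4E2, stripped-serum pre-culture 5 d; 24hr plating; +ICI-182,780 10.0nM final; cpds 15 conc, 22hr, 37C/5% CO2; CellTiter-Fluor added at 21hr, fluorescence 1hr later.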

The target of assay [3] is Progesterone receptor (Homo sapiens) (UniProt P06401). Nature of the assay: qHTS assay to identify small molecule agonists of the progesterone receptor (PR) signaling pathway (AID 1346784; calls by dose curve; further: nearly all actives have a fitted effect of over 30% in size). Summed up:
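Agonist mode, quantitative HTS format in a HEK 293T line expressing a UAS-controlled beta-lactamase reporter; 16 hr compound exposure at 37C in 2% charcoal-stripped FBS, then LiveBLAzer B/G FRET fluorescence.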

Assay [4] in a line: qHTS assay to identify small molecule antagonists of the progesterone receptor (PR) signaling pathway - cell viability counter screen (AID 1346798). Further: series mostly up to about 92 µM; nearly all actives have a fitted effect of over 50% in size. Summed up: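 Same-well multiplex: after 16 hr at 37C with compound and R5020 stimulation, HEK293T cells carrying a UAS-bla reporter received LiveBLAzer substrate (2 hr RT), then CellTiter-Glo (30 min RT) for luminescent viability.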

Assay [5] is described as follows: qHTS assay to identify small molecule agonists of the progesterone receptor (PR) signaling pathway - cell viability counter screen (AID 1346799; calls by dose curve; further: nearly all actives have a fitted effect of over 45% in size). Summed up:
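Counter screen for cytotoxicity: compound-treated PR-UAS-bla HEK293T cells (16 hr, 37C, 5% CO2) were assayed with CellTiter-Glo, luminescence measured after 30 min at room temperature.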

A short description of assay [6]: qHTS assay to identify small molecule antagonists of the TGF-beta/Smad signaling pathway - cell viability counter screen (AID 1346824). Further: nearly all actives have a fitted effect of over 50% in size. Summed up: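 SBE-bla HEK 293T cells were plated overnight at 37 C, then given compounds in DMSO plus TGF-beta1 (added as 0.25 ng/mL solution) for 5 hr. After the bla read, CellTiter-Glo was added to the same wells and luminescence read after 30 min at room temperature.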

Assay [7] is described as follows: qHTS assay to identify small molecule agonists of the TGF-beta/Smad signaling pathway - cell viability counter screen (AID 1346829). Further: top concentration of the series differs between compounds; nearly all actives have a fitted effect of over 45% in size. Summed up: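 Tox21 qHTS format: SBE-bla HEK 293T cells treated with DMSO-dissolved compounds for 5 hr; CellTiter-Glo luminescence after 30 min at room temperature.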
Assay [8] deals with Thyrotropin-releasing hormone receptor (Homo sapiens) (UniProt P34981). Put plainly: qHTS assay to identify small molecule antagonists of the thyrotropin-releasing hormone receptor (TRHR) signaling pathway (AID 1346877; active means well fitted inhibition curve with a large enough effect in the repeat runs, not every such curve was filed as active; further: series mostly up to about 51 µM). Summed up: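 Intracellular calcium fluorescence, read kinetically every second over 3 min, reports TRH-evoked signalling in HEK293 cells carrying TRHR. Test compounds were added 5 min ahead of a 1 nM TRH challenge.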
Chain of Thyrotropin-releasing hormone receptor (Homo sapiens) (P34981 whole entry, looked up): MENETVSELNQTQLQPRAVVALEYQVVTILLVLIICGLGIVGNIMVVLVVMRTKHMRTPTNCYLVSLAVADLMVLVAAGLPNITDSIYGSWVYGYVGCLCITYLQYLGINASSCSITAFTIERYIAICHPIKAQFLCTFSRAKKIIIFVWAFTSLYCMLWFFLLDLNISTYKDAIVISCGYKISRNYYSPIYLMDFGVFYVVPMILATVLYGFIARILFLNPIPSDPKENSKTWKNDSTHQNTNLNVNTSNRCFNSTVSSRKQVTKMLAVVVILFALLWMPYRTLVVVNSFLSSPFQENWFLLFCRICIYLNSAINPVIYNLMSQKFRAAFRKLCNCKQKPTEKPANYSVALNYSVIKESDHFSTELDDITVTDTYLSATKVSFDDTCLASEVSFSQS

For assay [9] the target is unchanged. Nature of the assay: qHTS assay to identify small molecule agonists of the thyrotropin-releasing hormone receptor (TRHR) signaling pathway (AID 1346891; calls by dose curve;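 further: HEK293 cells expressing TRHR with calcium dye readout; series mostly up to about 58 µM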). Summed up:
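Agonist-mode calcium mobilisation screen: TRHR-transfected HEK293 cells cultured overnight (18 h), dye-loaded for 2 h at 37 °C, exposed to compounds, and monitored by fluorescence for 3 min.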

The nature of assay [10]: Human pregnane X receptor (PXR) small molecule agonists, qHTS cell viability counter screen (AID 1346977). Further: nearly all actives have a fitted effect of over 50% in size. Further: potency means the concentration at half of the fitted maximal effect. Summed up:
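Measures live-cell protease fluorescence (CellTiter-Fluor) in PXR-Luc HepG2 cells treated 24hr with compounds at 37C. Cells had 5hr to attach before pin transfer of DMSO solutions.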

Assay [11] is described as follows: Caspase-3/7 induction in HepG2 cells by small molecules, qHTS assay (AID 1346978). Further: nearly all actives have a fitted effect of over 15% in size. Summed up:
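Wild-type HepG2 cells (2,000/well) were settled 5 h at 37 C, 5% CO2, then exposed to compounds in DMSO for 17 h. Caspase-3/7 activity was read by luminescence 30 min after adding Caspase-Glo 3/7 reagent at room temperature.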

The nature of assay [12]: Caspase-3/7 induction in CHO-K1 cells by small molecules, qHTS assay (AID 1346980). Further: nearly all actives have a fitted effect of over 15% in size. Summed up:
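Wild-type cells were seeded at 1,500 per well and settled 5 hr at 37 C, 5% CO2, then exposed to DMSO-dissolved compounds for 17 hr. Caspase-Glo 3/7 reagent was added, and luminescence was read after 30min at room temperature.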

Assay [13] in a line: Caspase-3/7 induction in HepG2 cells by small molecules, qHTS cell viability counter screen (AID 1346981). Further: nearly all actives have a fitted effect of over 30% in size. Further: potency means the concentration at half of the fitted maximal effect. Summed up: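 HepG2, WT, 2,000 cells/well; 5 hr pre-incubation 37 C/5% CO2; compound pin-transferred from DMSO; 16 hr exposure; CellTiter-Fluor, 1 hr; fluorescence read.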
Assay [14] addresses Nuclear receptor subfamily 1 group I member 2 (Homo sapiens) (UniProt O75469). Put plainly: Human pregnane X receptor (PXR) small molecule agonists, qHTS assay (AID 1346982). Further: potency means the concentration at half of the fitted maximal effect; nearly all actives have a fitted effect of over 35% in size. Summed up: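 Luciferase signal from ONE-Glo (30 min, room temperature) measured activation of hPXR-driven CYP3A4 reporter expression in PXR-Luc HepG2 cells treated with compounds for 24 hr at 37 C.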
Assay [15] addresses Progesterone receptor (Homo sapiens) (UniProt P06401). Nature of the assay: qHTS assay to identify small molecule antagonists of the progesterone receptor (PR) signaling pathway (AID 1346795; active means well fitted inhibition curve with a large enough effect in the signal ratio in the repeat runs, not every such curve was filed as active; the % refers to the signal ratio; further: potency means the concentration at half of the fitted maximal effect). Summed up:
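HEK293T PR-UAS-bla reporter cells in charcoal-stripped serum (2%) received compound after a 6 hr settling period, followed by R5020 agonist at 1 nM final; 16 hr incubation preceded the FRET substrate step and fluorescence measurement.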

Assay [16] can be described thus: qHTS assay to identify small molecule agonists of the TGF-beta/Smad signaling pathway (AID 1346859; active means well fitted activation curve with a large enough effect in the signal ratio in the repeat runs, not every such curve was filed as active; the % refers to the signal ratio; further: series mostly up to about 77 µM). Summed up: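 Smad-responsive beta-lactamase reporter cells (HEK 293T) received compounds from DMSO stocks after overnight attachment, were incubated 5 hr, then treated 2 hr with FRET substrate before dual-emission fluorescence measurement (405 nm excitation).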
Assay [17] can be described thus: Caspase-3/7 induction in CHO-K1 cells by small molecules, qHTS cell viability counter screen (AID 1346979). Further: nearly all actives have a fitted effect of over 35% in size. Further: potency means the concentration at half of the fitted maximal effect. Summed up:
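In the same wells as the caspase read, viability of compound-treated wild-type CHO-K1 cells was assessed using CellTiter-Fluor, added after 16hr at 37C and measured by fluorescence following 1hr further incubation.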

Chain of Progesterone receptor (Homo sapiens) (P06401 whole entry, looked up): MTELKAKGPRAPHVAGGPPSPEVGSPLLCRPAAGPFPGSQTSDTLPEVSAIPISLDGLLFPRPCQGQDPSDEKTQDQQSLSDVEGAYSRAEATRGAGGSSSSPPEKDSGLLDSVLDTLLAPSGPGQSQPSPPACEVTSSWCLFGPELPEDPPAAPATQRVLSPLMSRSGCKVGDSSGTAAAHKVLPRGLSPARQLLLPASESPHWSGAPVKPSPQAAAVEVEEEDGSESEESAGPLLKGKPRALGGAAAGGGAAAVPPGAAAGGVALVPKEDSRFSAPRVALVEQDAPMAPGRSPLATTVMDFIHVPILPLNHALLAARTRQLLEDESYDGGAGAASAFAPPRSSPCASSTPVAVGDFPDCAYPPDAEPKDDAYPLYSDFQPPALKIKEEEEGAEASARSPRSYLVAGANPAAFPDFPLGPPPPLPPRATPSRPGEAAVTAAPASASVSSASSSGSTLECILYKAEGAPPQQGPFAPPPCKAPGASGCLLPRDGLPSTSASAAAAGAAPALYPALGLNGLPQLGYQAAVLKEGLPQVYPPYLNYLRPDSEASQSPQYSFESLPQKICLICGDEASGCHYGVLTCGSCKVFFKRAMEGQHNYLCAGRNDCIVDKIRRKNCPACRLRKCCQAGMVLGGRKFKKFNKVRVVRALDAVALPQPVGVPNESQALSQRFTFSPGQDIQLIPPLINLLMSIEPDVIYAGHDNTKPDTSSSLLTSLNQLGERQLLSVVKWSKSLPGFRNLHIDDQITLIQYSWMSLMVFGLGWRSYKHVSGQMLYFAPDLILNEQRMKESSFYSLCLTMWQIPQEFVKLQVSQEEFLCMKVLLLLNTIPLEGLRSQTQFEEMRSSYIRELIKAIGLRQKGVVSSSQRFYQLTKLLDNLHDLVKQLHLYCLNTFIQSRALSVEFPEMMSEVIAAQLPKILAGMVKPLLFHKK
Chain of Nuclear receptor subfamily 1 group I member 2 (Homo sapiens) (O75469 whole entry, looked up): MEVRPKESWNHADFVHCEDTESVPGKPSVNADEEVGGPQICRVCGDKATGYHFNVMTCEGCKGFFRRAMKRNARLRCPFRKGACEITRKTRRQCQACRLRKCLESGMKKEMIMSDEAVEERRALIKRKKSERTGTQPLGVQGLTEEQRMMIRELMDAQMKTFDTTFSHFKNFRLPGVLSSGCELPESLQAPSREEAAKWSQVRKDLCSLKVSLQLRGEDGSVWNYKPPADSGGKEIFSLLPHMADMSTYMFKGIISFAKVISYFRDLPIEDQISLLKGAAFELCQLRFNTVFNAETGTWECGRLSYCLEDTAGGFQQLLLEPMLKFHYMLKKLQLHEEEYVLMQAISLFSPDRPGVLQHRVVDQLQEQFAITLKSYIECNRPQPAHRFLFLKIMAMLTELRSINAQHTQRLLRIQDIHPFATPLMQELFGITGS

For the compound `COC1=CC(=O)O[C@@H](CCc2ccccc2)C1`, the Potency entry in [1], in assay [2], in assay [3], in assay [4], in [5] and in assay [6] was “inactive” in each case. The Potency entry in assay [7], in [8], in [9], in assay [10], in [11] and in [12] was “inactive” throughout. In addition, the Potency entry in [13] was “inactive”. In assay [14], the Potency is 63.6 µM (active).
For the compound `O=C(CBr)Nc1ccc(Cl)cc1C(=O)c1ccccc1F`, the Potency result in assay [1], in assay [2], in assay [3], in assay [5], in [6] and in [8] was “inactive” each time. Also, the Potency result in assay [9], in [10], in assay [11], in [17], in [12] and in assay [13] was “inactive” each time. Also, the Potency in [15] was 21.1 µM (active). For the same compound, the result in assay [16] was inactive.
As to `CC(C)N(C(=O)COc1nnc(C(F)(F)F)s1)c1ccc(F)cc1`, the Potency result in assay [1], in assay [2], in assay [3], in assay [4], in assay [6] and in assay [7] was “inactive” in each case. Further, the Potency result in [10], in [11], in [17], in assay [12] and in assay [13] was “inactive” in each case. Further, the compound was classed as inactive in [16].
In the case of `CC(C)(C)c1cc([N+](=O)[O-])cc([N+](=O)[O-])c1O`, the Potency entry in assay [1], in [3], in assay [7], in [8], in [11] and in assay [12] was “inactive” in each case. The Potency in [2] is 19.3 µM (active); in assay [10], 6.84 µM (active); in [17] it was 17.2 µM (active); in assay [13], 21.6 µM (active). In addition, the result in [16] was inactive.
For `O=C(NC(=O)c1c(F)cccc1F)Nc1cc(Cl)c(Oc2ncc(C(F)(F)F)cc2Cl)c(Cl)c1`, the Potency result in [1], in assay [2], in [3], in [5], in assay [6] and in assay [7] was “inactive” in each case. Further, the Potency entry in assay [8], in assay [9], in [10], in assay [11], in assay [12] and in [13] was “inactive” throughout. Also, the Potency in [17] was 52.2 µM (active); in [14] it was 8.27 µM (active).
`CCOP(=S)(OCC)Oc1cc(Cl)c(Br)cc1Cl`: the Potency result in assay [1], in assay [2], in assay [3], in [5], in assay [10] and in [11] was “inactive” throughout. The Potency result in assay [17], in assay [12] and in assay [13] was “inactive” in each case. The result in assay [16] was inactive. Also, the Potency in [14] was 61.1 µM (active).
Turning to `CC(C)(Cl)[N+](=O)[O-]`, the Potency result in assay [1], in [2], in assay [3], in assay [6], in assay [7] and in assay [8] was “inactive” in each case. Moreover, the Potency result in [9], in [10], in [11], in assay [17], in assay [12] and in assay [13] was “inactive” throughout.
In the case of `COc1nn(CSP(=S)(OC)OC)c(=O)s1`, the Potency result in [1], in assay [2], in assay [3], in assay [6], in assay [8] and in assay [10] was “inactive” each time. For the same compound, the Potency entry in assay [11] and in [12] was “inactive” in each case. For the same compound, in [16], the call was inactive.
